Results on 28 compounds are retold here after PubChem BioAssay (Tox21).

A short description of experiment [1]: qHTS assay to identify small molecule agonists of the estrogen receptor alpha (ER-alpha) signaling pathway in the presence of an antagonist - cell viability counter screen (AID 1259386). For activity change, negative = cytotoxicity: series mostly up to about 92 µM.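 Note: cells exposed to compounds for 22 h at 37 °C before the viability read; nearly all actives have a fitted effect of over 30% in size.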 Note: potency is the fitted concentration of half-maximal effect. In short, it runs like this: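 Steps: 5-day stripped-FBS culture; seed and incubate 24hr; add ICI-182,780 (10.0nM final); pin 15-point compound titration; incubate 22hr at 37C; add CellTiter-Fluor at 21hr; read fluorescence.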

Experiment [2] deals with Progesterone receptor (Homo sapiens) (UniProt P06401). As to the kind of experiment: qHTS assay to identify small molecule agonists of the progesterone receptor (PR) signaling pathway (AID 1346784; calls by dose curve; note: nearly all actives have a fitted effect of over 30% in size; note: potency is the fitted concentration of half-maximal effect). Summed up: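 Agonist mode, quantitative HTS format in a HEK 293T line expressing a UAS-controlled beta-lactamase reporter; 16 hr compound exposure at 37C in 2% charcoal-stripped FBS, then LiveBLAzer B/G FRET fluorescence.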
Chain of Progesterone receptor (Homo sapiens) (P06401 whole entry, looked up): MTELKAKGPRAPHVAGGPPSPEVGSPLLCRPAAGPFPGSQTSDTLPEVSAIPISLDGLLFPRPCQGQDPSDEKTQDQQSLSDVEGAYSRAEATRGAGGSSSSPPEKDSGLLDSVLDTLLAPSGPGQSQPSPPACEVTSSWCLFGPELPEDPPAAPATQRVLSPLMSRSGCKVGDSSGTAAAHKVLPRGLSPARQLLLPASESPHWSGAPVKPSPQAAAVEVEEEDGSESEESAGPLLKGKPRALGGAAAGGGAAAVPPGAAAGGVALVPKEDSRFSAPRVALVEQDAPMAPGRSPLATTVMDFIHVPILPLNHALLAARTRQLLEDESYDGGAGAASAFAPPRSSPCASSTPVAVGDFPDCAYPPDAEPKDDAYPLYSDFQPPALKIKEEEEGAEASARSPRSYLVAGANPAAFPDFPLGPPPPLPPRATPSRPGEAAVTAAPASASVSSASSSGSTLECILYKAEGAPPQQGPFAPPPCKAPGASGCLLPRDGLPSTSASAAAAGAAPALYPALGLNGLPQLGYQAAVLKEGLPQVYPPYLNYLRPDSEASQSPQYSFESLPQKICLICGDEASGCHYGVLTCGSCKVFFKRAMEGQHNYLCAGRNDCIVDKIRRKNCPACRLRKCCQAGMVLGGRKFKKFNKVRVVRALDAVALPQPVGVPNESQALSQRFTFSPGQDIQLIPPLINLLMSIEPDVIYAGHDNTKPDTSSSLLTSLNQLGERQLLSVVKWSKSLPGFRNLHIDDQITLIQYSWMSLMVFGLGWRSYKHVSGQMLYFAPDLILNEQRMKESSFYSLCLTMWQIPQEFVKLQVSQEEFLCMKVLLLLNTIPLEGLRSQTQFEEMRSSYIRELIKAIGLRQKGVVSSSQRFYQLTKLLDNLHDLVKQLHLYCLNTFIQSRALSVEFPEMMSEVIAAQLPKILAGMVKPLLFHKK
On the technique in general: Quantitative high-throughput screening tests each substance at several concentrations.

Experiment [3] has the same target. As to the kind of experiment: qHTS assay to identify small molecule antagonists of the progesterone receptor (PR) signaling pathway (AID 1346795; active = well fitted inhibition curve with a large enough effect in the signal ratio in the repeat runs, not every such curve was filed as active; the % refers to the signal ratio; note: potency is the fitted concentration of half-maximal effect). Summed up:
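HEK293T PR-UAS-bla reporter cells in charcoal-stripped serum (2%) received compound after a 6 hr settling period, followed by R5020 agonist at 1 nM final; 16 hr incubation preceded the FRET substrate step and fluorescence measurement.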

Experiment [4] in a line: qHTS assay to identify small molecule antagonists of the progesterone receptor (PR) signaling pathway - cell viability counter screen (AID 1346798). Note: series mostly up to about 92 µM; nearly all actives have a fitted effect of over 50% in size. In short, it runs like this:
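Same-well multiplex: after 16 hr at 37C with compound and R5020 stimulation, HEK293T cells carrying a UAS-bla reporter received LiveBLAzer substrate (2 hr RT), then CellTiter-Glo (30 min RT) for luminescent viability.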

A short description of experiment [5]: qHTS assay to identify small molecule agonists of the progesterone receptor (PR) signaling pathway - cell viability counter screen (AID 1346799; calls by dose curve; note: nearly all actives have a fitted effect of over 45% in size). Summed up: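 Counter screen for cytotoxicity: compound-treated PR-UAS-bla HEK293T cells (16 hr, 37C, 5% CO2) were assayed with CellTiter-Glo, luminescence measured after 30 min at room temperature.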
Experiment [6] is described as follows: qHTS assay to identify small molecule agonists of the TGF-beta/Smad signaling pathway - cell viability counter screen (AID 1346829). Note: top concentration of the series differs between compounds; nearly all actives have a fitted effect of over 45% in size. Summed up:
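Luminescence from CellTiter-Glo, read after a 30 min room-temperature incubation, gives cell viability of SBE-bla HEK 293T cells treated 5 hr with compounds at 37 C.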

Experiment [7] in a line: qHTS assay to identify small molecule agonists of the TGF-beta/Smad signaling pathway (AID 1346859; active = well fitted activation curve with a large enough effect in the signal ratio in the repeat runs, not every such curve was filed as active; the % refers to the signal ratio; note: series mostly up to about 77 µM). Summed up: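 Smad-responsive beta-lactamase reporter cells (HEK 293T) received compounds from DMSO stocks after overnight attachment, were incubated 5 hr, then treated 2 hr with FRET substrate before dual-emission fluorescence measurement (405 nm excitation).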
In experiment [8] the target is Thyrotropin-releasing hormone receptor (Homo sapiens) (UniProt P34981). The experiment is described as follows: qHTS assay to identify small molecule antagonists of the thyrotropin-releasing hormone receptor (TRHR) signaling pathway (AID 1346877; active = well fitted inhibition curve with a large enough effect in the repeat runs, not every such curve was filed as active; note: series mostly up to about 51 µM). In short, it runs like this: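 Human TRHR in HEK293 cells; inhibition of the intracellular calcium rise triggered by 1 nM TRH was followed by fluorescence over 3 min. Compounds were run at 15 concentrations, three replicates each.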
Chain of Thyrotropin-releasing hormone receptor (Homo sapiens) (P34981 whole entry, looked up): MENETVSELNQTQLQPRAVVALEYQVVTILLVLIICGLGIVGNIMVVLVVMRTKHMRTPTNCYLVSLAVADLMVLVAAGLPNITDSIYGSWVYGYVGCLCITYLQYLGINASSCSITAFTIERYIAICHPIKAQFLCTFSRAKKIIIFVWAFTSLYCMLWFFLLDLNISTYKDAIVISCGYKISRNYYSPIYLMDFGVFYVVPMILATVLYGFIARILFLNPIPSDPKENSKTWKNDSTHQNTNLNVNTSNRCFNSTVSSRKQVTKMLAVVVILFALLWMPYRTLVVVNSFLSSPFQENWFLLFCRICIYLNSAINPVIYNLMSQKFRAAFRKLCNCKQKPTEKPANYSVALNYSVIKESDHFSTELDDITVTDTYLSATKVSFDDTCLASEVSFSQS

The target is the same in experiment [9]. The experiment is described as follows: qHTS assay to identify small molecule agonists of the thyrotropin-releasing hormone receptor (TRHR) signaling pathway (AID 1346891; calls by dose curve;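 note: HEK293 cells expressing TRHR with calcium dye readout; series mostly up to about 58 µM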). Summed up: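 Agonist-mode calcium mobilisation screen: TRHR-transfected HEK293 cells cultured overnight (18 h), dye-loaded for 2 h at 37 °C, exposed to compounds, and monitored by fluorescence for 3 min.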

The nature of experiment [10]: qHTS assay to identify small molecule antagonists of the TGF-beta/Smad signaling pathway - cell viability counter screen (AID 1346824). Note: nearly all actives have a fitted effect of over 50% in size. In short, it runs like this: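 SBE-bla HEK 293T cells were plated overnight at 37 C, then given compounds in DMSO plus TGF-beta1 (added as 0.25 ng/mL solution) for 5 hr. After the bla read, CellTiter-Glo was added to the same wells and luminescence read after 30 min at room temperature.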

Each structure is given as a SMILES string. A number with no mark means an inactive call. Results filed as inconclusive are left out. Activity calls are given as the source filed them. Unless noted, calls come from the whole dose curve; as a rule, active = well fitted curve in the direction sought with a large enough effect in the repeat runs; inconclusive = weak or mixed curves; inactive = no such curve, though single readings can be large; an effect the other way counts as inactive or inconclusive.
% is set by controls: 0 for no effect and ±100 for the full control effect.

As to `CCCCCCCCC(=O)OCC(C)OC(=O)CCCCCCCC` (stereo not drawn), the Potency entry in experiment [1], in experiment [2], in experiment [3], in experiment [4] and in [5] was “inactive” throughout. Further, the outcome in experiment [6], in experiment [7], in [8] and in experiment [9] was inactive.

As for `C=CC(C)(O)CC/C=C(/C)CCC=C(C)C` (stereo not drawn), the Potency result in experiment [1], in [2], in experiment [3], in [4] and in experiment [5] was “inactive” each time. The result in experiment [6], in [7], in experiment [8] and in experiment [9] was inactive.

For `CCC(C(=O)O)c1ccc(N2Cc3ccccc3C2=O)cc1` (stereo not drawn), the Potency result in experiment [1], in [2], in experiment [3], in experiment [4] and in experiment [5] was “inactive” in each case. Also, the result in experiment [10], in [6], in experiment [8] and in [9] was inactive.

On to `C=CC(O)CCCCC` (stereo not drawn), for which the Potency result in [1], in experiment [2], in experiment [3], in [4] and in [5] was “inactive” throughout. Besides, the call in [10], in experiment [6], in [7], in experiment [8] and in experiment [9] was inactive.

As for `Nc1ccc(F)cc1F`, the Potency result in [1], in experiment [2], in [3], in experiment [4] and in experiment [5] was “inactive” each time. Moreover, the call in experiment [6] and in experiment [7] was inactive.

With `CCCC(=O)OCc1ccccc1`, the Potency entry in experiment [1], in experiment [2], in [3], in experiment [4] and in experiment [5] was “inactive” each time. The compound was called inactive in experiment [6], in experiment [7], in [8] and in [9].

Turning to `COC=O`, the activity change, negative = cytotoxicity is -3.92% [at 8.39 µM] in [1], 0.308% [at 8.39 µM] in experiment [4], 7.63% [at 8.39 µM] in [5] and 8.3% [at 6.97 µM] in [6]. Further, the activation is 0.0776% [at 8.39 µM] in experiment [2], -0.257% [at 6.97 µM] in experiment [7] and -1.05% [at 5.23 µM] in experiment [9]. Besides, the activity change, negative = inhibition in [3] was -3.19% [at 8.39 µM]. The activity, negative = inhibition in experiment [8] is 1.15% [at 4.65 µM].

On to `OCCOc1cccc(OCCO)c1`, for which the Potency entry in [1], in [2], in experiment [3], in [4] and in experiment [5] was “inactive” each time. The outcome in experiment [6], in experiment [7], in experiment [8] and in experiment [9] was inactive.

For the compound `CCCCCCCCCCCC(=O)OCC`, the Potency entry in experiment [1], in experiment [2], in experiment [3], in [4] and in experiment [5] was “inactive” throughout. Further, the compound was classed as inactive in experiment [6] and in experiment [7].

As to `CC(C)Cc1nccs1`, the Potency result in experiment [1], in [2], in experiment [3], in experiment [4] and in [5] was “inactive” in each case. The outcome in experiment [6], in [7], in [8] and in experiment [9] was inactive.

`O=C1C=CCCC1`: the Potency result in [1], in [2], in experiment [3] and in experiment [4] was “inactive” throughout. For the same compound, the result in [10], in [6] and in experiment [7] was inactive.

Regarding `O=C1c2ccccc2C(=O)c2c1ccc(O)c2O`, the Potency in experiment [1] is 26.6 µM (active). Besides, the Potency entry in [2], in [3] and in experiment [4] was “inactive” throughout. The result in [10], in experiment [6] and in experiment [7] was inactive.

Turning to `CC(CCl)OC(C)CCl` (stereo not drawn), the Potency entry in experiment [1], in experiment [2], in [3], in experiment [4] and in experiment [5] was “inactive” in each case. The outcome in experiment [10], in [6], in experiment [7], in experiment [8] and in experiment [9] was inactive.

Turning to `CCCCCCCCS`, the Potency result in [1], in [2], in experiment [3] and in experiment [4] was “inactive” throughout. Moreover, the compound was called inactive in experiment [10], in experiment [6] and in [7].

On to `Cc1ccc2c(Cl)cc(Cl)c(O)c2n1`, for which the Potency entry in experiment [1], in experiment [2], in experiment [3], in [4] and in experiment [5] was “inactive” throughout. Besides, the call in experiment [6], in experiment [7], in experiment [8] and in [9] was inactive.

Regarding `CCCCCO`, the Potency result in experiment [1], in experiment [2], in experiment [3], in [4] and in experiment [5] was “inactive” in each case. Also, the compound was called inactive in experiment [6], in experiment [7], in experiment [8] and in experiment [9].

On to `CC(C)=CCCC(C)C=O` (stereo not drawn), for which the Potency result in experiment [1], in [2], in experiment [3], in [4] and in [5] was “inactive” in each case. The outcome in experiment [6], in [7], in [8] and in experiment [9] was inactive.

For `CC1=C(C)C(=O)C(C(CCCCCC(=O)O)c2ccccc2)=C(C)C1=O` (stereo not drawn), the Potency result in experiment [1], in [2], in [3], in [4] and in experiment [5] was “inactive” throughout. Further, the result in [10], in experiment [6], in [8] and in experiment [9] was inactive.

As for `O=C(OC1C[C@H]2CC[C@@H](C1)[N+]21CCCC1)C(O)(c1ccccc1)c1ccccc1` (stereo partly drawn), the Potency result in experiment [1], in experiment [2], in experiment [3], in experiment [4] and in [5] was “inactive” throughout. Also, the outcome in experiment [6], in experiment [7], in experiment [8] and in experiment [9] was inactive.

Regarding `N#C[C@@H]1CC(F)(F)CN1C(=O)CNC1CC2CCC(C1)N2c1ncccn1` (stereo partly drawn), the Potency entry in experiment [1], in experiment [2], in experiment [3] and in experiment [4] was “inactive” throughout. Further, the compound was classed as inactive in [10], in experiment [6] and in experiment [7].

As for `CCC(=O)O[C@]1(C(=O)COC)[C@@H](C)C[C@H]2[C@@H]3CCC4=CC(=O)C=C[C@]4(C)C3(F)[C@@H](O)C[C@@]21C` (stereo partly drawn), the Potency entry in experiment [1], in [3] and in experiment [4] was “inactive” in each case. The Potency in experiment [2] was 0.376 µM (active). Also, the result in experiment [10], in [6] and in [7] was inactive.

Turning to `COc1ccc(CN(CCN(C)C)c2ncccn2)cc1`, the Potency entry in [1], in [2], in experiment [3], in experiment [4] and in experiment [5] was “inactive” in each case. The compound was called inactive in [10], in [6], in experiment [7], in experiment [8] and in [9].

Take `Oc1ccc(Oc2ccccc2)cc1`: the Potency entry in [1], in experiment [2] and in [4] was “inactive” throughout. For the same compound, the Potency in experiment [3] was 20.6 µM (active). In addition, the compound was called inactive in experiment [10], in experiment [6] and in experiment [7].

On to `O=C(O)c1cc(C(=O)O)cc([N+](=O)[O-])c1`, for which the Potency entry in [1], in experiment [2], in experiment [3], in experiment [4] and in experiment [5] was “inactive” each time. In addition, the call in [10], in experiment [6], in experiment [7], in experiment [8] and in experiment [9] was inactive.

Regarding `O=C(OCCOCCOCCOC(=O)c1ccccc1)c1ccccc1`, the Potency result in experiment [1], in [2], in [3], in experiment [4] and in [5] was “inactive” throughout. Moreover, the compound was called inactive in [6], in experiment [7], in experiment [8] and in experiment [9].

In the case of `CCCN(C1CCN(C(=O)C2CCNCC2)CC1)[C@@H]1CCc2ccc(OC)cc2C1`, the Potency entry in [1], in experiment [2], in experiment [3] and in experiment [4] was “inactive” throughout. Further, the compound was called inactive in experiment [10], in experiment [6] and in experiment [7].

With `CCCCCCCCCCCCN1CCOCC1`, the Potency result in experiment [1], in [2], in experiment [3], in [4] and in [5] was “inactive” each time. Moreover, the result in experiment [6], in experiment [7], in [8] and in experiment [9] was inactive.

In the case of `CC(COc1ccccc1)NC(C)C(O)c1ccc(O)cc1` (stereo not drawn), the Potency result in experiment [1], in experiment [2], in [3] and in experiment [5] was “inactive” throughout. The compound was called inactive in experiment [10], in [6], in experiment [7], in experiment [8] and in [9].
